# PubChem BioAssay AID1347048 (National Center for Advancing Translational Sciences (NCATS), 2019)
# Among all 76,000 compounds or so, about 1,200 (1.6%) were called active. About 4% were inconclusive and are not listed. For the sample, actives were picked, then their nearest neighbours and some compounds at random. Unmarked numbers belong to inactive results. Calls follow the shape of the full dose curve.
# Molecular target: Atrial natriuretic peptide receptor 1 (Homo sapiens) (UniProt P16066)
# Assay: Natriuretic polypeptide receptor (hNpr1) antagonism - Primary qHTS; also: nearly all actives have a fitted effect of over 60% in size
# Details: HEK293 hNpr1 GloSensor cGMP, ANP-stimulated luminescence; series mostly up to 46.3 µM; activity change, negative = inhibition: at the top concentration
# Text: Pruritus or itch, is an irritating skin sensation that creates a need to scratch, and ranges from mildly unpleasant and passing to acute and persistent sensations. […] Conventional treatments include topical anti-inflammatory agents, anti-histamines, and emollients, which are aimed at managing the itchy sensation and not the underlying disease. The treatment of pruritus remains a diagnostic and therapeutic challenge. Neurotransmission in the spinal cord from primary pruriceptors to second order neurons is a necessary step that eventually results in the sensation of itch. At this synapse, primary pruriceptors use the neuropeptide natriuretic polypeptide B (NppB) to activate its cognate receptor Natriuretic polypeptide receptor 1 (Npr1) on second order neurons. Inhibition of this step is a new potential strategy to inhibit acute and chronic itch. In order to identify small molecular compounds that can inhibit the Npr1 receptor we developed a high-throughput assay to probe inhibition of the receptor guanylate cyclase Npr1. The assay was designed taking advantage of Promega's GloSensor[TM] technology (Fan, F. et al. 2008). It involves the expression of a cyclic guanosine monophosphate (cGMP) biosensor, comprised of a firefly luciferase variant that was coupled to the cGMP binding domain of human phosphodiesterase 5A, and loading of cells with a cell-permeable luciferase substrate to monitor cGMP production by Npr1 in real time in live cells. In detail, we generated human embryonic kidney 293 cells stably expressing the human Npr1 and the cGMP GloSensor[TM] pGS-40F. Stimulating these cells with the Npr1 agonists human NppA or NppB, luciferase-induced light production could be detected in a dose-dependent manner. We also generated HEK293 cells stably expressing human Npr2 and pGS-40F and cells only expressing pGS-40F to conduct secondary counter screens. In these cells, NppC or sodium nitroprusside were used to stimulate Npr2 or soluble guanylate cyclase which is endogenously expressed in HEK293 cells, respectively. REFERENCE F. Fan, B. F. Binkowski, B. L. Butler, P. F. Stecha, M. K. Lewis, K. V. Wood, Novel genetically encoded biosensors using firefly luciferase. ACS Chem. Biol., 2008, 3: 346-351 .
# PROTOCOL TABLES (as described by Inglese J, Shamu CE and Guy RK. 2007) SEQUENCE No. (e.g., 1, 2, 3, etc.); […] (e.g., Cells, Incubation, Reagent, etc.); VALUE and DESCRIPTION. GLOSENSOR PROTOCOL 1. Cells. Seed 1500 HEK293 cGMP-sensor cells expressing hNpr1 per well in 4uL into Greiner 1536-well white/solid bottom high base, tissue culture-treated plates. 2. Incubation. Incubate plated cells at 37C in 5% CO2, 95% RH overnight. 3. Reagent. Add 1uL per well GloSensor reagent from Promega (2% final concentration) or CO2 independent media vehicle control to respective columns of Greiner 1536-well plates. 4. Incubation. Incubate plated cells at room temperature for 2 h, protect from light. 5. Compounds. Library compounds and A-71915 control added at 23 nL per well, transferred by Pin Tool. 6. Incubation. Incubate plated cells for 30 min. at room temperature, protect from light. 7. Detector. GloSensor baseline pre-read luminescence measured using CCD-based camera (Viewlux). 8. Compound. Add 1uL of hNppA peptide to 0.1 nM final concentration to stimulate hNpr1 or CO2 independent media as vehicle control. 9. Incubation. Incubate treated cells at room temperature for 20 min., protect from light. 10. Detector. GloSensor post-hNppA luminescence measured using CCD-based camera (Viewlux). NOTES (numbers refer to Sequence numbers above) 1. HEK293 cells expressing hNpr1 and GIP/pGS-40F grown to 85-95% confluence (48-72 h) in T175 culture flasks (CO2 independent media supplemented with 10% FBS, 1% Pen/Strep antibiotics and 1 ug/mL puromycin). Trypsinize and harvest cells from T175 culture flasks and filter through 40 um cell strainer. Cells counted with Invitrogen Countess (30,000,000 - 50,000,000 cells/flask). […]
# % is scaled to controls: 0 for no effect and ±100 for the full control effect; potency is read from the fitted curve at half-maximal effect.
# Atrial natriuretic peptide receptor 1 (Homo sapiens), sequence (P16066 whole entry, looked up): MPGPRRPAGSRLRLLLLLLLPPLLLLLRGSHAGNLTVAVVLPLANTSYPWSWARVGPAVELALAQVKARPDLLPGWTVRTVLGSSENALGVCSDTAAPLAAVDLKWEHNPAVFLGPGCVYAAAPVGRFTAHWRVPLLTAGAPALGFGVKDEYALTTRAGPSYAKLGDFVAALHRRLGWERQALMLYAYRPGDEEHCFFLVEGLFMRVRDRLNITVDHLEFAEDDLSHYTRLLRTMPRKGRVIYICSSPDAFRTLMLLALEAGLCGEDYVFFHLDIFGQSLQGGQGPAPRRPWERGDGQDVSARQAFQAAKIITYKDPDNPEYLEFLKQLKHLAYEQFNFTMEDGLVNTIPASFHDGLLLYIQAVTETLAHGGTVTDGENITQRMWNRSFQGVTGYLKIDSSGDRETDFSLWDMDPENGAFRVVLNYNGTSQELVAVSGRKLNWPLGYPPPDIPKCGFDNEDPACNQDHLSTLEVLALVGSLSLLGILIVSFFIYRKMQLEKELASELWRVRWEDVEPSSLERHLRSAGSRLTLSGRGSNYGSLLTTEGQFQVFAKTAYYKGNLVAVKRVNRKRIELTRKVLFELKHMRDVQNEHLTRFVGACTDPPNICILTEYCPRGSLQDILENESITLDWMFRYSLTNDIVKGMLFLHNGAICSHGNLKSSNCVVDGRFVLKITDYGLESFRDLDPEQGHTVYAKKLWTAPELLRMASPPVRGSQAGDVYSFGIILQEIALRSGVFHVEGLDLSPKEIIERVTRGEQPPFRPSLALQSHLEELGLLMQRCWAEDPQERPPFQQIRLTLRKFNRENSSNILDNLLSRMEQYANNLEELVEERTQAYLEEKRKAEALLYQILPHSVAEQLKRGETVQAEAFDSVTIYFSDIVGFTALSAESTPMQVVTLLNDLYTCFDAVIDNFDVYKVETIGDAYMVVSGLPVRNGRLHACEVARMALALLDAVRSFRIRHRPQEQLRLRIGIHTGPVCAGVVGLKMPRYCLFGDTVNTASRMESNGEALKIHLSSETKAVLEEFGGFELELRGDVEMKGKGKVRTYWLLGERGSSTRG
SMILES,Potency,"activity change, negative = inhibition"
Cc1cccc(-n2nc(-c3c(C)nc4scc(CC(=O)NC(C)C(C)C)n4c3=O)cc2C)c1 (stereo not given),–,-1.1%
Cc1nn(-c2ccc(C(C)C)cc2)c(C)c1[C@@H]1C=C[C@@H](NC(=S)NCC(C)C)C1,28.2 µM (active),–
COc1cccc(NC(=O)Cn2c(-c3ccccc3)nc(C)cc2=O)c1,–,-4.42%
O=c1[nH]nc2n1CCCC2,–,-17.4%
CC(C)N1Cc2cc(C(=O)Nc3cccc4c3CCCC4)sc2C1,–,-13.9%
COCC1CN(C(C)=O)CC12CCN(Cc1ccccc1OC)CC2 (stereo not given),–,-1.17%
COc1cc(OC)cc(C(=O)N2CCCC(n3cc(-c4nc(C(C)C)no4)nn3)C2)c1 (stereo not given),–,-11.7%
CC1=NS(=O)(=O)N(C)C=C1C(=O)OCc1nc(-c2ccc(C)cc2)no1,10 µM (active),–
Cc1nn2c(c1-c1ccccc1-c1ccccc1)N(CC1CC1)CCC2,2.82 µM (active),–
COc1ccc(CNC(=O)c2cc3n(n2)CC(c2ccc4c(c2)OCO4)OC3)c(OC)c1 (stereo not given),–,-5.63%
O=C([C@H]1CCC[C@H](O)C1)N(CCC1=CCCCC1)Cc1ccccc1,–,0.789%
CC1(COCC2CC2)COc2ccc(C(=O)NCc3cccnc3)cc2N1 (stereo not given),–,-4.53% [at 70.6 µM]
Cc1ccc(OCc2nc(C3CCN(C(=O)c4noc(C)c4CN4CCCCC4)CC3)no2)cc1,–,-18%
O=C(NC1CCCC1)N1CCC(Oc2ccc(-c3noc(C4CC4)n3)cc2)C1 (stereo not given),8.91 µM (active),–
Cc1cccc(C(=O)N2CCC(Oc3ccc(-c4noc(C(C)C)n4)cc3)C2)c1 (stereo not given),11.2 µM (active),–
COc1ccc(CNC(=O)Cc2c[nH]c3ncc(-c4ccccc4)cc23)cc1OC,–,-27.7% [at 70.6 µM]
COc1ccc(-c2cc(N3CCCC(NC(=O)c4cc(F)ccc4Cl)C3)n[nH]2)cc1 (stereo not given),–,-13.6%
COc1ccc(-c2noc(CC3CCN(C(=O)Cc4ccccc4)CC3)n2)cc1,11.2 µM (active),–
O=C(c1ccc2c(c1)OCO2)N1CCC2(CC1)CN(c1ccncn1)CC2CO (stereo not given),–,2.18%
Cc1ncsc1C(=O)N1CCc2c(n(Cc3ccccc3)n(-c3ccccc3)c2=O)C1,–,1.6% [at 70.6 µM]
Cc1nn2c(c1-c1ccccc1-c1ccccc1)N(C(=O)CN1CCOCC1)CCC2,–,-11.1% [at 70.6 µM]
CCOc1ccc(CC(=O)N2CCCC3(C2)Nc2cccnc2NC3=NC2CCCC2)cc1 (stereo not given),–,-2.91%
CC(C)(C)C(=O)N1CC[C@@H](CC(=O)O)[C@@H](CCN2CCN(c3cccc(C(F)(F)F)c3)CC2)C1,–,5.62%
O=C(c1ccncc1)N1CCC(Cc2noc(C3CC3)n2)C1 (stereo not given),–,-1.24%
COC(=O)N1CCCc2nc(C)nc(-c3ccc(O)cc3)c2C1,–,2.32% [at 70.6 µM]

SMILES,Potency,"activity change, negative = inhibition"
CCc1noc(-c2cn(C3CCN(C(=O)c4cccc(OC)c4)C3)nn2)n1 (stereo not given),–,-1.19%
Cc1ccc2c(c1)nc1n2[C@@H](CNS(=O)(=O)c2ccccc2)COC1,31.6 µM (active),–
O=C(Nc1ccc(Oc2ccccc2)cc1)O[C@@H]1CO[C@H]2[C@@H]1OC[C@@H]2NCC1CC1,–,-1.22% [at 70.6 µM]
O=C(Cn1nc2n(c1=O)CCCC2)Nc1ccc(Cl)cc1,–,5.33%
CCn1nccc1C(=O)N1CCCCCNC(=O)[C@H]2C[C@H](C(=O)N3CCc4ccccc4C3)C[C@H]21,–,6.58%
O=C(c1ccoc1)N1CC(Oc2ccc(-c3nc(-c4ccccc4)no3)cc2)C1,–,-2.34%
COc1cccc(C(C(=O)O)N2CCN(c3ccccn3)CC2)c1OC (stereo not given),–,7.01%
Cn1cc(-c2cc(-c3cccnc3)c3cncn3c2)cn1,–,-2.47% [at 70.6 µM]
Cc1nc(CCNS(=O)(=O)c2ccc(Cl)cc2)no1,–,0%
O=C1CCCCCN1C1CCN(Cc2ccc(C(F)(F)F)cc2)CC1,–,-16.4%
COc1ccccc1-c1onc(C)c1C(=O)NCc1ccc(Cl)cc1,–,-13.5%
COc1ccc(C)cc1NC(=O)Nc1cccc(-c2ccc(N3CCCCC3)nn2)c1,10 µM (active),–
COc1ccc(CN2C=C(C(=O)OCc3nc(C)no3)C(C)=NS2(=O)=O)cc1,–,-6.71%
O=C1NCN(Cc2ccc(Cl)cc2)C12CCN(Cc1ccccc1)CC2,11.2 µM (active),–
O=C(Nc1ccccc1)O[C@@H]1CO[C@H]2[C@@H]1OC[C@@H]2NS(=O)(=O)c1cccc2cccnc12,–,-9.3%
O=C(NC1CCCCC1)N1CCCCCC1c1nc(-c2cccnc2)no1 (stereo not given),–,-4.2%
CC(C)(C)c1csc(NC(=O)c2ccc3c(c2)OCCN(C2CCC2)C3)n1,31.6 µM (active),–
CC(C)N1C(=O)OCC12CCN(C(=O)c1ccc(Oc3ccccc3)cc1)C2 (stereo not given),–,4.3% [at 70.6 µM]
COCCNc1ncccc1-c1noc([C@@H]2CCCN2Cc2ccc3c(c2)OCO3)n1,–,-3.12% [at 70.6 µM]
Cc1nn2c(c1-c1ccccc1Oc1ccccc1)N(C(=O)C(C)C)CCC2,–,-16.7% [at 70.6 µM]
O=C(Cc1ccc(F)cc1)N1CCC2(CC1)NC(=O)N(c1ccccc1)N2,–,-1.52%
CC(C)CNC(=O)CC(c1ccc(F)cc1F)c1c[nH]c2ccccc12 (stereo not given),–,-18.2%
CC1(C(=O)NCC2CCCO2)CCCc2cnc(Nc3ccccc3)nc21 (stereo not given),–,7.26% [at 70.6 µM]
CC1=NS(=O)(=O)N(C)C=C1C(=O)OCc1nc(-c2ccccc2C)no1,–,0%
O=C(COc1ccc(F)cc1)NC1CCN(c2cn[nH]c(=O)c2)CC1,–,0.664%
